Test systems include EKVX NSCLC; SN12C renal; UO-31 renal; CAKI-1 renal; A498 renal; CCRF-CEM leukemia; MOLT-4 leukemia; SR leukemia; ACHN renal; TK-10 renal.
Holding throughout (assay): NCI-60 one-dose screen, 48 h (100 = growth as untreated, 0 = no growth, -100 = all killed)
What all share (conditions): 10 µM unless noted

About 83,000 compounds went through this panel and 20% of them were active in at least one assay; those are over-represented in the sample as a whole.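 Testing used 96-well plates and a 48-hour single-concentration exposure. Example: -40 means 40% of the starting cells died.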 Unmarked numbers belong to inactive results. Active and inactive are the calls of the source. Rule for the calls: active = growth percent below 10; inactive = the rest.

In the case of `COc1ccc(-c2c(-c3cc(OC)c(OC)c(OC)c3)noc2N)cc1`, the growth with EKVX NSCLC was 45.9%; in the test with SN12C renal, 27.6%; with UO-31 renal it was 41.7%; in the test with CAKI-1 renal, 28.2%; in the test with A498 renal it was 22.8%; with CCRF-CEM leukemia it was 9.85% (active). For the same compound, the growth was 13% in the test with MOLT-4 leukemia and 8.86% (active) with SR leukemia.
Take `ClC1=C(Cl)C(=C2C(Cl)=C(Cl)C(Cl)=C2Cl)C(Cl)=C1Cl`: the growth was 105% with EKVX NSCLC; 98.5% in the test on SN12C renal; 81% in the test on UO-31 renal; 88.2% in the test with A498 renal; 82.1% with MOLT-4 leukemia; 103% in the test with SR leukemia.
Consider `O=Cc1c[nH]c2ccc(NC(=O)OCc3ccccc3)cc12`, for which the growth was 106% in the test with EKVX NSCLC; 90.3% with SN12C renal; 106% in the test with UO-31 renal; 108% in the test on ACHN renal; 231% with A498 renal; 83.8% in the test with CCRF-CEM leukemia. The growth in the test on MOLT-4 leukemia is 152%; in the test on SR leukemia it was 80.4%.
Regarding `COc1ccc(-c2oc3cc(O)c(OC)c(O)c3c(=O)c2OC)cc1O`, the growth in the test with EKVX NSCLC is 83.8%; with SN12C renal, 37.3%; with UO-31 renal, 35.5%; in the test on ACHN renal, 37.5%; with CAKI-1 renal, 72.2%; in the test on CCRF-CEM leukemia, -4.31% (active). For the same compound, the growth in the test on MOLT-4 leukemia was 14.4%; in the test on SR leukemia, 7.87% (active).
With `COc1ccc2c(c1)nc(N)c1c3ccccc3cn21`, the growth is 72.7% in the test with EKVX NSCLC; 89.6% in the test with SN12C renal; 125% in the test on TK-10 renal; 81.1% in the test on ACHN renal; 68.5% with CAKI-1 renal; 75.2% in the test with A498 renal. The growth is 74.5% in the test on CCRF-CEM leukemia and 73.8% with MOLT-4 leukemia.
Consider `Cc1scc2c1N(C(=O)CN1CCN(C)CC1)c1ccccc1NC2=O`, for which the growth was 107% in the test with EKVX NSCLC; 101% with SN12C renal; 105% in the test on TK-10 renal; 102% in the test on ACHN renal; 99.5% with CAKI-1 renal; 122% in the test on A498 renal. The growth in the test with CCRF-CEM leukemia is 108%; with MOLT-4 leukemia, 96.5%.
As to `O=C1CC(C(F)(F)F)=NN1C(=O)c1nn(-c2ccc(Cl)cc2)cc1O`, the growth in the test on EKVX NSCLC was 79.5%; in the test on SN12C renal, 80.3%; in the test with UO-31 renal it was 67.3%; with ACHN renal it was 79.3%; with CAKI-1 renal, 52.8%; in the test with A498 renal, 77.8%. In addition, the growth in the test with CCRF-CEM leukemia is 53.1%; in the test on MOLT-4 leukemia, 80.4%; in the test on SR leukemia, -0.46% (active).
In the case of `O=C(CN1CCCCC1)Sc1nnc2sc3ccccc3n12`, the growth in the test on EKVX NSCLC is 104%; with SN12C renal it was 103%; in the test on UO-31 renal it was 68.3%; in the test with ACHN renal, 118%; in the test with CAKI-1 renal, 86.2%; with CCRF-CEM leukemia it was 104%. The values for the growth in the test with MOLT-4 leukemia and in the test on SR leukemia were 98.1% and 99.9%, respectively.
As for `O=C1N(C2CCCCC2)C(=O)N1C1CCCCC1`, the growth in the test with EKVX NSCLC is 51.3%; in the test with SN12C renal, 49.9%; with TK-10 renal it was 8.07% (active); with ACHN renal it was 11.4%; in the test with CAKI-1 renal it was 28.7%; in the test on A498 renal, -11.9% (active). The growth was 4.67% (active) with CCRF-CEM leukemia, 15.7% in the test on MOLT-4 leukemia and 46.6% in the test on SR leukemia.
Consider `COc1ccc(-c2cc(C(=O)Nc3nc4cc(C)c(C)cc4s3)nc3cc(-c4ccccc4)nn23)cc1OC`, for which the growth in the test with EKVX NSCLC was 107%; with SN12C renal, 107%; in the test on UO-31 renal, 103%; with ACHN renal, 106%; in the test on CAKI-1 renal, 91.3%; with A498 renal it was 129%. Further, the growth in the test with MOLT-4 leukemia is 98.7%; with SR leukemia it was 62.8%.
Take `CCCCCCC(C)(O)c1ccccc1` (centres undefined): the growth in the test with EKVX NSCLC was 101%; in the test with SN12C renal it was 96.7%; with TK-10 renal, 106%; in the test on ACHN renal, 103%; with CAKI-1 renal it was 96.8%; with A498 renal, 145%. Further, the figures for the growth in the test on CCRF-CEM leukemia, in the test with MOLT-4 leukemia and in the test on SR leukemia were 91.9%, 106% and 97.6%, respectively.
As for `COc1cc(OC)c2cc(C(=O)O)c(=O)oc2c1`, the growth with EKVX NSCLC is 98.2%; in the test with SN12C renal, 108%; in the test on TK-10 renal, 90.6%; in the test on ACHN renal it was 107%; with CAKI-1 renal, 85.9%; in the test with A498 renal it was 102%. The growth in the test with CCRF-CEM leukemia is 113%; with MOLT-4 leukemia it was 74.9%; in the test on SR leukemia, 115%.
As for `CCn1c2ccccc2c2ccc(C(C)=O)cc21`, the growth in the test with EKVX NSCLC was 99.2%; in the test with SN12C renal, 114%; in the test with UO-31 renal, 106%; in the test on ACHN renal, 98.1%; with CAKI-1 renal it was 94.1%; in the test on A498 renal, 83.8%. For the same compound, the growth was 96.8% with MOLT-4 leukemia and 97.8% with SR leukemia.
In the case of `COc1cccc(/C=C2\COc3ccc(O)c(O)c3C2=O)c1OC`, the growth with EKVX NSCLC was 70.4%; in the test on SN12C renal, -62.7% (active); in the test on TK-10 renal, 11.7%; in the test with ACHN renal, -60.1% (active); in the test with CAKI-1 renal, 22.6%; in the test with A498 renal, 80.3%. The values for the growth with CCRF-CEM leukemia, in the test with MOLT-4 leukemia and in the test on SR leukemia were 3.28% (active), -12.8% (active) and -8.94% (active), respectively.
Regarding `CCOc1cc(C(C)(C)C)ccc1C1=N[C@H](c2ccc(Cl)cc2)[C@H](c2ccc(Cl)cc2)N1C(=O)N1CCN(CC#Cc2cccc3c2CN([C@@H]2CCC(=O)NC2=O)C3=O)CC1`, the growth with EKVX NSCLC is 48.4%; with SN12C renal, 24.4%; in the test with UO-31 renal it was 5.26% (active); in the test with ACHN renal, 23.6%; in the test with CAKI-1 renal, 7.99% (active); with A498 renal it was 14.1%. Also, the growth in the test with CCRF-CEM leukemia was -4.36% (active); in the test on MOLT-4 leukemia, -13.3% (active); in the test with SR leukemia, 9.99% (active).

For the origin of these results see PubChem BioAssay (NCI).
